# Columns and labels:
# Assay in all cases: DAPPL (digital affinity profiling via proximity ligation, sequencing); 10 mM Tris-HCl pH 7.5, 50 mM NaCl, 1 mM DTT, 4% glycerol, room temperature, 30 min; GST-TFs on glutathione beads, 16-mer random dsDNA library, 0.1% formaldehyde crosslink after washing; high values mean tight binding
# Details in all cases: protein: recombinant; tags: N-terminal GST; dsDNA, one strand shown
# ELK1 = target: T1, ELK1 (Homo sapiens, UniProt P19419 1-428)
# T1 sequence: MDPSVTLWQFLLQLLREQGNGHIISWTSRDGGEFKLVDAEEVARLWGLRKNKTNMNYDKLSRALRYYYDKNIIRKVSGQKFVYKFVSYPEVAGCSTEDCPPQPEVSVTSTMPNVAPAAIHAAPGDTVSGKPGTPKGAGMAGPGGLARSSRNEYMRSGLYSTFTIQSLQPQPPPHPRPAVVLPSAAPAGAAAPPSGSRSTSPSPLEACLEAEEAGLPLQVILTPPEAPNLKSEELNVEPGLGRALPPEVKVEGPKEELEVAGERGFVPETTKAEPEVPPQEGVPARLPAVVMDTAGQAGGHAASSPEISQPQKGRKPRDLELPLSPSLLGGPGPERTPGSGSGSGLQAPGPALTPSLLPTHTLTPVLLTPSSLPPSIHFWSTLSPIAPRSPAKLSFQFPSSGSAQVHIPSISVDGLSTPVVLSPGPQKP
# How it was run: (§1)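 Binding signal is each hexamer's read frequency for a factor divided by its frequency in the tag-only sample. The factors were GST-fused human transcription factors from yeast, captured on glutathione beads, DNA-barcoded and pooled with that sample. Pools were incubated with 200 nmole of a random double-stranded 16-mer DNA library in Tris/NaCl/DTT/glycerol buffer at room temperature for 30 min, then washed, crosslinked with 0.1% formaldehyde, proximity-ligated with BsaI/T4 ligase (1 h, 37 °C), PCR-amplified and sequenced on an Illumina NextSeq500.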
# GABPA = target: T2, GABPA (Homo sapiens, UniProt Q06546 1-454)
# T2 sequence: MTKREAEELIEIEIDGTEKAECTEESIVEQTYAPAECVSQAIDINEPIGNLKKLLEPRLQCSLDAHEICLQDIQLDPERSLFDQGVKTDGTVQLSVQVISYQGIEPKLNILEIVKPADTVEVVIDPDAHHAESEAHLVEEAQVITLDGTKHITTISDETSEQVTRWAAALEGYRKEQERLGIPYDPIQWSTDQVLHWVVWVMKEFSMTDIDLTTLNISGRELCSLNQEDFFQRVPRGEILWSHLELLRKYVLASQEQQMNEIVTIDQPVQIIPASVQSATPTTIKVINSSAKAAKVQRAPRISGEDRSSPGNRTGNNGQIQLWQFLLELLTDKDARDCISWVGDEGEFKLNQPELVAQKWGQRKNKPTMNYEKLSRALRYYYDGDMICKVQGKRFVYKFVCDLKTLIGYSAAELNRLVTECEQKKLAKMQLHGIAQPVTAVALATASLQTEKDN
# How it was run: as §1
# ERG = target: T3, ERG (Homo sapiens, UniProt P11308 1-479)
# T3 sequence: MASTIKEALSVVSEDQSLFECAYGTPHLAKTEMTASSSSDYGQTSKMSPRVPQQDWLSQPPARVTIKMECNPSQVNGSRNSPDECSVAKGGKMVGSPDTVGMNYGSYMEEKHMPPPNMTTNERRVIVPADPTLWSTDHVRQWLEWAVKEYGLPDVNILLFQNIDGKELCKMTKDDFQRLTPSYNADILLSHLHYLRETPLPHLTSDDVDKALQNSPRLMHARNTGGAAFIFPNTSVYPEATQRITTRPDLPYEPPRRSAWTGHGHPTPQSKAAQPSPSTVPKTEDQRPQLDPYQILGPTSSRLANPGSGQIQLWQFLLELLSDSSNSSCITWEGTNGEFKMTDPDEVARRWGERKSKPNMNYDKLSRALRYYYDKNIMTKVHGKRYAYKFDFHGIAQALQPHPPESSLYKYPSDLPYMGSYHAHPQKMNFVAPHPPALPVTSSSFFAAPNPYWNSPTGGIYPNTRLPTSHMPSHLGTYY
# How it was run: as §1
# ELF1 = ELF1 (Homo sapiens, UniProt P32519 1-619)
# How it was run: as §1
# EHF = target: T4, EHF (Homo sapiens, UniProt Q9NZC4 1-300)
# T4 sequence: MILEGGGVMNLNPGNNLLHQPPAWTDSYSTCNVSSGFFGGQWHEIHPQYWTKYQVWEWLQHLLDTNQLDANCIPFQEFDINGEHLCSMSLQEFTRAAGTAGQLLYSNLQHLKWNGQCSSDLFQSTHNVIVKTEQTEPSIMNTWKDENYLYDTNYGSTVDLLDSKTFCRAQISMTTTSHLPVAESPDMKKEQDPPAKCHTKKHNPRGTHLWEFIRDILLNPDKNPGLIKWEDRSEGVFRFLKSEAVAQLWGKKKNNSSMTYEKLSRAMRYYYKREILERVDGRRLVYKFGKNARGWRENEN
# How it was run: as §1
# FEV = target: T5, FEV (Homo sapiens, UniProt Q99581 1-238)
# T5 sequence: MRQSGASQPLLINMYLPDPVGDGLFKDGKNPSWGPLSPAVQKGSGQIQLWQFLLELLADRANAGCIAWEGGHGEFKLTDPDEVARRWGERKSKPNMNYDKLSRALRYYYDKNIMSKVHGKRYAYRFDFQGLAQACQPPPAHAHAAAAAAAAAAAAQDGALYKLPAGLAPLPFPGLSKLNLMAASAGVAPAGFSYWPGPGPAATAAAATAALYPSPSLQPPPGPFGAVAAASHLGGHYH
# How it was run: as §1
# ETV5 = ETV5 (Homo sapiens, UniProt P41161 1-510)
# How it was run: as §1
# ELF4 = ELF4 (Homo sapiens, UniProt Q99607 1-663)
# How it was run: as §1
# ELK4 = target: T6, ELK4 (Homo sapiens, UniProt P28324-2 1-405)
# T6 sequence: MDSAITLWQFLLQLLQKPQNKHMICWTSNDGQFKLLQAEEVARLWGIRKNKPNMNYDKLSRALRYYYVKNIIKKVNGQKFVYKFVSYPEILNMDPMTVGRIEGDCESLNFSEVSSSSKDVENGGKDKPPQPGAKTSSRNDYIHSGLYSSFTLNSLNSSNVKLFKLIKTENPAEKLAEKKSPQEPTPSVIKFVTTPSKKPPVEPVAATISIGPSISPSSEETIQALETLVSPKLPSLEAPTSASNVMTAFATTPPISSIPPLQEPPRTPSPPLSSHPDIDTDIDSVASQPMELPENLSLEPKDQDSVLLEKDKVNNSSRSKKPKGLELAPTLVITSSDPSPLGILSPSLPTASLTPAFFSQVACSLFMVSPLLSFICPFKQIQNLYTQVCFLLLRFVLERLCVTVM
# How it was run: as §1
# ETV2 = target: T7, ETV2 (Homo sapiens, UniProt O00321 1-342)
# T7 sequence: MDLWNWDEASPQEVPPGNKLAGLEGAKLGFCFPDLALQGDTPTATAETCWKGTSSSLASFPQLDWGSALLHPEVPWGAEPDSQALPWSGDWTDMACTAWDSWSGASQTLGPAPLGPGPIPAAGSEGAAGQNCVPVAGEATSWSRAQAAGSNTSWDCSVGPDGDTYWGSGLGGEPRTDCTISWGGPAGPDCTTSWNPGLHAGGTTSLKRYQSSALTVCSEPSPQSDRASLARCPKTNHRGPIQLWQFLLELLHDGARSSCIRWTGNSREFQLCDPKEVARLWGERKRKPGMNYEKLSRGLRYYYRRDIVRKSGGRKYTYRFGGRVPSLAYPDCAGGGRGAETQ
# How it was run: as §1
# ETV1 = ETV1 (Homo sapiens, UniProt P50549 1-477)
# How it was run: as §1
# ERF = target: T8, ERF (Homo sapiens, UniProt P50548 1-548)
# T8 sequence: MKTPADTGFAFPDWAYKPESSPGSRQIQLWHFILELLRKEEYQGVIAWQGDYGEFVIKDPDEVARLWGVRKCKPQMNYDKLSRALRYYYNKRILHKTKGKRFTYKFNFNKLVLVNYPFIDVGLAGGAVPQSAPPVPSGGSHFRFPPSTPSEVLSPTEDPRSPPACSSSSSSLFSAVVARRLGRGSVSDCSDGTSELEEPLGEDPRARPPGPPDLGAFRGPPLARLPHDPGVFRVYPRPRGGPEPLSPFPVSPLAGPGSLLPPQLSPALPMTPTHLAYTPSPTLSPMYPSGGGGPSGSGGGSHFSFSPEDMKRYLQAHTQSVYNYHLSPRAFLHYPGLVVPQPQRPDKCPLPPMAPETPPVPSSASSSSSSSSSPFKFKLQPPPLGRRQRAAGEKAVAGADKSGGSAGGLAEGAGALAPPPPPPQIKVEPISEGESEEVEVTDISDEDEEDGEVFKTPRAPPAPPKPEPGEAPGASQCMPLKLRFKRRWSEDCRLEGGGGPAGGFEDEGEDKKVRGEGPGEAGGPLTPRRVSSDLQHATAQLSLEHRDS
# How it was run: as §1
# ETV3L = target: T9, ETV3L (Homo sapiens, UniProt Q6ZN32 1-361)
# T9 sequence: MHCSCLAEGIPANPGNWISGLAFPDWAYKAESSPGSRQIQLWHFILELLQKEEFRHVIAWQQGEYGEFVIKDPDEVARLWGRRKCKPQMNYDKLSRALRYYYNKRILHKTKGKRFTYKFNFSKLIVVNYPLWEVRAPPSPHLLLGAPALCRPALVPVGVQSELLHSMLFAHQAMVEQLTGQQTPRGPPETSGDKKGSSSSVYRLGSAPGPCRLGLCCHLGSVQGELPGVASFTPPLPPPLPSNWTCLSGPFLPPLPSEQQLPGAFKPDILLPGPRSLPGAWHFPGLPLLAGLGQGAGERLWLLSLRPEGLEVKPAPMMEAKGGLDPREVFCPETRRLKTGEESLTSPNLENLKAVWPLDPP
# How it was run: as §1
# ETS2 = target: T10, ETS2 (Homo sapiens, UniProt P15036 1-469)
# T10 sequence: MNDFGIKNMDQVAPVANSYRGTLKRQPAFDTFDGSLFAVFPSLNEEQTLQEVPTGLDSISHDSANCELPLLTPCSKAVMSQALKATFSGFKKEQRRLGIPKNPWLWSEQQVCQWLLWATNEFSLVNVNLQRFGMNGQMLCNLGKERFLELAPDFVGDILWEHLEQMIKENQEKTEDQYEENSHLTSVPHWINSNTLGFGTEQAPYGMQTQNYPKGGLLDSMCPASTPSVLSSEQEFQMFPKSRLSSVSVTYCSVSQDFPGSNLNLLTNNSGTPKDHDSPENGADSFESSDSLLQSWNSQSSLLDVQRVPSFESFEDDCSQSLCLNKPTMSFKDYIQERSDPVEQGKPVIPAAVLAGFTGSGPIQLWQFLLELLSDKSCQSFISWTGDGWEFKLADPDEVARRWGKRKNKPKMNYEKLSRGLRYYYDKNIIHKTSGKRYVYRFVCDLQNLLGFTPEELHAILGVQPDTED
# How it was run: as §1
# SPDEF = target: T11, SPDEF (Homo sapiens, UniProt O95238 1-335)
# T11 sequence: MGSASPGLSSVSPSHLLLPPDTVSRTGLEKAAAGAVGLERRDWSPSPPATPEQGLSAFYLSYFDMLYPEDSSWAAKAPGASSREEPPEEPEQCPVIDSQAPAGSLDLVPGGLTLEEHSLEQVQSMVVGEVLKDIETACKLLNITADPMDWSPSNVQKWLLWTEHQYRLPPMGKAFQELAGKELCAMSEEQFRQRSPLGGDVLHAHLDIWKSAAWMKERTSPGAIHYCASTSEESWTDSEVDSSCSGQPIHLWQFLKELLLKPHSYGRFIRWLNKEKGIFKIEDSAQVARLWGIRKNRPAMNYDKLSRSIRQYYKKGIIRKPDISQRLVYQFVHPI
# How it was run: as §1
# ETV7 = target: T12, ETV7 (Homo sapiens, UniProt Q9Y603 1-341)
# T12 sequence: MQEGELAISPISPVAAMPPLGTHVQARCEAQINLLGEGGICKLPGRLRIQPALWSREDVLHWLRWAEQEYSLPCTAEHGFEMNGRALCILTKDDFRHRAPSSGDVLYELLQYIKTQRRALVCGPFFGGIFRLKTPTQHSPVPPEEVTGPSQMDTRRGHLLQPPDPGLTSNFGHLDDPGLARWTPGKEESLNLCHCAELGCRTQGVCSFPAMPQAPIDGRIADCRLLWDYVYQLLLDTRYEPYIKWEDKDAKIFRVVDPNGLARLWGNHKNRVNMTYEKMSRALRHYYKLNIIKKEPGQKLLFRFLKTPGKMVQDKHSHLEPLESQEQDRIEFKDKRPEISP
# How it was run: as §1
# ETV3 = target: T13, ETV3 (Homo sapiens, UniProt P41162-2 1-143)
# T13 sequence: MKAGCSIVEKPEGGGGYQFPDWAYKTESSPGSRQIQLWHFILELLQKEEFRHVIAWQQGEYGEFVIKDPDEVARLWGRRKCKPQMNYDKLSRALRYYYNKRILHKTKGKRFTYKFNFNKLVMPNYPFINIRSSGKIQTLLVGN
# How it was run: as §1
# ETV6 = ETV6 (Homo sapiens, UniProt P41212 1-452)
# How it was run: as §1
# Sequence of ETV1 (P50549 whole entry): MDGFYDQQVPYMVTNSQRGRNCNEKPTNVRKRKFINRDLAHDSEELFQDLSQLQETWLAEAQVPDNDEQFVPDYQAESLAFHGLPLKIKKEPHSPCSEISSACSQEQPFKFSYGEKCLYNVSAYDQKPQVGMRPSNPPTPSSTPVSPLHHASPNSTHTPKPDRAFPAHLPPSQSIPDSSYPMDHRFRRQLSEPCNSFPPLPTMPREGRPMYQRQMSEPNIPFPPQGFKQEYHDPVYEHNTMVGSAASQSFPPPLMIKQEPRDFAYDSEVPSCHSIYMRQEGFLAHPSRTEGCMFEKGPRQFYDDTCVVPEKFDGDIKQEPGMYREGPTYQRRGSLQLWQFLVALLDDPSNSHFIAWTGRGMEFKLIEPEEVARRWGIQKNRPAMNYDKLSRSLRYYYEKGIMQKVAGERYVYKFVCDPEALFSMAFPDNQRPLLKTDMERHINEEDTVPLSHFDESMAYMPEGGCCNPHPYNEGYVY
# Sequence of ELF1 (P32519 whole entry): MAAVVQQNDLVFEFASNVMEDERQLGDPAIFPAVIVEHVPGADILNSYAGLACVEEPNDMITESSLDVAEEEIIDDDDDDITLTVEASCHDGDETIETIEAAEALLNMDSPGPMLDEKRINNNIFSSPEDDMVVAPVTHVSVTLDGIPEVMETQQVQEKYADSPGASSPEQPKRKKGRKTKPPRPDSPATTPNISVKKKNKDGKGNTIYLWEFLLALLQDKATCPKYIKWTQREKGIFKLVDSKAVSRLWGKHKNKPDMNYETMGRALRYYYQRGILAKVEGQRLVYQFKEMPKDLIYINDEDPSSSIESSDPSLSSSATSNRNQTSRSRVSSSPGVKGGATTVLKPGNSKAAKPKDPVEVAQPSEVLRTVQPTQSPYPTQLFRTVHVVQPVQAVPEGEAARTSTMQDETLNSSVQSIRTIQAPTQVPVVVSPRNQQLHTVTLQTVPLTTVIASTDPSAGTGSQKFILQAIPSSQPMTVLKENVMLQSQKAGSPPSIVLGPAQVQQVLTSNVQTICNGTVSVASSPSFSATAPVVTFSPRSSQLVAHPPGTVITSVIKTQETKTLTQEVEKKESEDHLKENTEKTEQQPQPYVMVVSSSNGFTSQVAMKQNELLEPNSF
# Sequence of ETV5 (P41161 whole entry): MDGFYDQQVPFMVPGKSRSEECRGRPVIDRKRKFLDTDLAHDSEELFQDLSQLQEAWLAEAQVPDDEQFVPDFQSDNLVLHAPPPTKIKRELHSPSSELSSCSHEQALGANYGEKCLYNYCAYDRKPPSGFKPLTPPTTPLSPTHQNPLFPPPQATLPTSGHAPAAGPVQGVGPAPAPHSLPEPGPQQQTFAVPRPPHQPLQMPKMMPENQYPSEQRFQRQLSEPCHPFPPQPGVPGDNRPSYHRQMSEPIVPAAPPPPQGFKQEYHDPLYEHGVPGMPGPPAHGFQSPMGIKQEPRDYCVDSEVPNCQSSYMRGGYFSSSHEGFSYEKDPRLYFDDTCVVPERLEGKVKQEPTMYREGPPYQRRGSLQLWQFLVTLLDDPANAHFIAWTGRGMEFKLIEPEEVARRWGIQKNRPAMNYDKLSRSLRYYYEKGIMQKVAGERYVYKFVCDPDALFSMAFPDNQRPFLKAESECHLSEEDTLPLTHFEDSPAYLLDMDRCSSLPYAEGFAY
# Sequence of ELF4 (Q99607 whole entry): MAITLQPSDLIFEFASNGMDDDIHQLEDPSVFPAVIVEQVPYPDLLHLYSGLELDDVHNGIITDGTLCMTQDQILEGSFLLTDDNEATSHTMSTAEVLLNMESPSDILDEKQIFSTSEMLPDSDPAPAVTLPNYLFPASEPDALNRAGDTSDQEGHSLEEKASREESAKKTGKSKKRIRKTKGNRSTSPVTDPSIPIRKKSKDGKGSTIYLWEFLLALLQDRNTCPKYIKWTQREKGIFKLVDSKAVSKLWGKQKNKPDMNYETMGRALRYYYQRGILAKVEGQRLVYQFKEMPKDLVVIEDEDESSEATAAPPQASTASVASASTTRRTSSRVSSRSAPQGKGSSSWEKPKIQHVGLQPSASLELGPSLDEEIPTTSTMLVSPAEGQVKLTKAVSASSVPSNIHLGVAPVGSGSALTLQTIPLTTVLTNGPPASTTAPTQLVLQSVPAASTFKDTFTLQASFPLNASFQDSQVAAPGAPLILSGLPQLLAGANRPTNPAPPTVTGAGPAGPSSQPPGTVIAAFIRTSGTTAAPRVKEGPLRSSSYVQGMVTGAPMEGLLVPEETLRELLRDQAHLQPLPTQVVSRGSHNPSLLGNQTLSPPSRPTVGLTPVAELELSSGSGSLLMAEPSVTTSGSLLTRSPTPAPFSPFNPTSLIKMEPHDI
# Sequence of ETV6 (P41212 whole entry): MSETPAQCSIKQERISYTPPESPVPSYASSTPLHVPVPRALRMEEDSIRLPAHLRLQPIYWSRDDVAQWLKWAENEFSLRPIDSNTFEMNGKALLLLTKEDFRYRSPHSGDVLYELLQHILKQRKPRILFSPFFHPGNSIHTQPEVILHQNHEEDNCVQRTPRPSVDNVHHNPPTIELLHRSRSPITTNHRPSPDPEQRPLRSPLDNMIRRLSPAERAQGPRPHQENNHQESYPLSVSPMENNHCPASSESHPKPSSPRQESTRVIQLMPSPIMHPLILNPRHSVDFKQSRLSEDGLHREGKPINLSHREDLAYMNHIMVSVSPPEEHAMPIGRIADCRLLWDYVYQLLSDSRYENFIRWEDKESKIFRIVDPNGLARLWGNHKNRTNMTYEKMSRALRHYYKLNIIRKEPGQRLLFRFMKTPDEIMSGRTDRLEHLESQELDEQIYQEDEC
sequence,measurement,setting,value
AAGGGC,binding signal,ELK1,"1.02 fold enrichment (6-mer frequency, TF over GST control)"
same,binding signal,GABPA,"1.1 fold enrichment (6-mer frequency, TF over GST control)"
same,binding signal,ERG,"1.06 fold enrichment (6-mer frequency, TF over GST control)"
same,binding signal,ELF1,"1.06 fold enrichment (6-mer frequency, TF over GST control)"
same,binding signal,EHF,"1.01 fold enrichment (6-mer frequency, TF over GST control)"
same,binding signal,FEV,"1.02 fold enrichment (6-mer frequency, TF over GST control)"
same,binding signal,ETV5,"1.06 fold enrichment (6-mer frequency, TF over GST control)"
same,binding signal,ELF4,"1.01 fold enrichment (6-mer frequency, TF over GST control)"
same,binding signal,ELK4,"1.13 fold enrichment (6-mer frequency, TF over GST control)"
same,binding signal,ETV2,"1.06 fold enrichment (6-mer frequency, TF over GST control)"
same,binding signal,ETV1,"1.05 fold enrichment (6-mer frequency, TF over GST control)"
same,binding signal,ERF,"1.06 fold enrichment (6-mer frequency, TF over GST control)"
same,binding signal,ETV3L,"1.05 fold enrichment (6-mer frequency, TF over GST control)"
same,binding signal,ETS2,"1.1 fold enrichment (6-mer frequency, TF over GST control)"
same,binding signal,SPDEF,"1.07 fold enrichment (6-mer frequency, TF over GST control)"
same,binding signal,ETV7,"1.05 fold enrichment (6-mer frequency, TF over GST control)"
same,binding signal,ETV3,"1.07 fold enrichment (6-mer frequency, TF over GST control)"
same,binding signal,ETV6,"1.04 fold enrichment (6-mer frequency, TF over GST control)"
